Tat transport: E. coli Tat transport inhibition; E. coli MC4100 TorA-mCherry Tat export, fluorescence; AID 488895; inhibition, % at 10 µM; 0.036% of 340,000 active;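 active = mean replicate inhibition at least 50% and at least half of replicates individually reaching 50%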;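 note: exported cargo escapes ClpAP degradation while cytoplasmic cargo is degraded and loses fluorescence; 0% = median of neutral control wells and 100% = median of NaSCN control wells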
AddAB inh: less growth of phage-infected E. coli with AddAB. E. coli expressing H. pylori AddAB, absorbance growth. inhibition, % at 11.9 µM. 0.29% of 330,000 active. AID 435030; in the data active = inhibition above about 12%;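 note: 0% = vehicle wells of infected cells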
E coli growth-1: counter-screen for AddAB inhibitors: E. coli growth inhibition; 0.27% of 330,000 active; AID 449728; E. coli V3065 growth, OD600 absorbance, 18 h; inhibition, % at 11.9 µM;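 active = inhibition above the campaign's mean inhibition across all tested compounds plus 3 SD, cut at about 9.9% in these data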;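 note: uninfected addAB+ strain grown without phage in ampicillin broth; 0% = DMSO wells and 100% = ciprofloxacin 0.95 µg/ml wells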
E coli growth-2: blocks Escherichia coli growth | OD600 absorbance (test concentration not listed) | 0.21% of 330,000 active | OD600, 23 h; active compounds read low | AID 1053175;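 active = OD600 absorbance below the run mean of sample wells minus 3.6 SD, in any replicate, cut at about 0.56 in these data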
phage Ecoli inh: E. coli growth loss with phage present. 0.26% of 360,000 active. growth absorbance. AID 651602. inhibition, % at 11.9 µM; in the data active = inhibition above about 11%
AddAB conf: confirmation screen: growth loss of phage-infected E. coli expressing H. pylori AddAB | shares compounds with AddAB inh | E. coli V3065 expressing H. pylori AddAB, T4 phage, OD; T4 phage with gene 2 nonsense mutations | inhibition, % at 11.9 µM | 64% of 880 active;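 active = mean inhibition above a set limit taken from the earlier primary screen, cut at about 13% in these data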;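 note: higher means less bacterial growth since AddAB block lets phage replicate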
RecBCD counter: reduces growth of phage-infected RecBCD+ E. coli, AddAB inhibitor counter-screen; shares compounds with AddAB inh; E. coli V66 + mutant T4 phage, OD growth; inhibition, % at 11.9 µM; 73% of 880 active; AID 488955;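 active = mean inhibition above the mean of solvent-only control wells plus 3 SD, cut at about 4% in these data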;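 note: optical density read after an 18 h incubation at 37 °C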
bact viab count: reduces bacterial viability, AddAB inhibitor counter-screen | 35% of 880 active | inhibition, % at 11.9 µM | absorbance (AddAB counterscreen) | shares compounds with AddAB inh; in the data active = inhibition above about 25%
RecBCD conf: confirmation: growth loss of phage-infected RecBCD+ E. coli (RecBCD inhibitor screen). shares compounds with phage Ecoli inh. E. coli V66 + T4 2- phage, growth OD. inhibition, % at 11.9 µM. 45% of 890 active. AID 651982;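 active = mean inhibition over triplicates exceeding the hit threshold derived in the original primary screen, cut at about 11% in these data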
Ecoli viability: bacterial viability inhibition counter-screen for RecBCD; shares compounds with phage Ecoli inh; E. coli viability, absorbance (OD) growth; inhibition, % at 11.9 µM; 29% of 890 active; AID 651983; in the data active = inhibition above about 20%;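 note: E. coli strain V66 grown with compound alone and no phage infection; 0% = bacteria with DMSO vehicle only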
AddAB phage OD: growth loss of phage-infected AddAB E. coli, RecBCD counter-screen; shares compounds with phage Ecoli inh; E. coli expressing H. pylori AddAB + T4 phage, OD growth; gene 2 mutant T4, recBCD-deleted host; inhibition, % at 11.9 µM; 45% of 890 active; AID 651984;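 active = mean inhibition above the solvent-only control wells' mean plus 3 SD, cut at about 22% in these data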;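 note: higher means less bacterial growth from phage killing when AddAB is blocked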
* = called active by the depositor; · = no result shown. The list is not random: actives were taken first. Their share in the collection is about 0.5%.

SMILES | Tat transport | AddAB inh | E coli growth-1 | E coli growth-2 | phage Ecoli inh | AddAB conf | RecBCD counter | bact viab count | RecBCD conf | Ecoli viability | AddAB phage OD
O=C(CSc1nc2ccccc2[nH]1)Nc1ccc(N2CCOCC2)cc1 | -16 | 25* | 14* | 0.6 | 13* | 13* | 17* | 15 | 8 | 12 | 13
Cc1ccc(Nc2cc(C)nn2-c2nc(C)cc(C)n2)cc1 | -4 | 0 | 1 | 0.7 | 0 | · | · | · | · | · | ·
CCc1ccccc1NC(=O)NNC(=O)c1ccc2ccccc2c1O | 7 | 1 | 4 | 0.71 | 5 | · | · | · | · | · | ·
Cc1nccn1Cc1ccccc1 | 7 | -1 | 2 | 0.7 | 100* | · | · | · | 0 | 1 | 0
COc1c(F)c(F)cc2c(=O)c(C(=O)O)cn(C3CC3)c12 | 68* | 98* | 98* | 0.05* | 95* | 98* | 99* | 102* | 98* | 99* | 98*
CCCCn1nnnc1SCC(=O)c1cc(Cl)ccc1OC | 10 | 4 | -3 | 0.71 | 0 | · | · | · | · | · | ·
Cc1cccc(C)c1OCc1cc(C(=O)N(C)Cc2nc3ccccc3[nH]2)no1 | -10 | 26* | 17* | 0.57 | 14* | 19* | 11* | 16 | 11 | 14 | 38*
CCCC(=O)NC(c1cccs1)c1cc([N+](=O)[O-])c2cccnc2c1O (stereo not drawn) | -7 | 5 | -1 | 0.66 | 3 | · | · | · | · | · | ·
Cc1[nH]c(N=Nc2ccccc2)nc1N=Nc1ccccc1 | -3 | 14* | 16* | · | 12* | 10 | 8.2* | 16 | 3 | 4 | 20
COCc1cc(C)nc(OCC(=O)NN=Cc2ccc(O)cc2)c1C#N | · | · | · | 0.64 | · | · | · | · | · | · | ·
O=C1C2C3C=CC(C3)C2C(=O)N1n1cnnc1 (stereo not drawn) | · | · | · | 0.66 | · | · | · | · | · | · | ·
O=C1CC(c2ccccc2)CC(=NCCO)/C1=C(/O)CCCN1C(=O)c2ccccc2C1=O (stereo not drawn) | · | · | · | 0.71 | · | · | · | · | · | · | ·
O=c1[nH]c(=O)n(C2C[C@H](O)[C@@H](CO)O2)cc1C(F)(F)F (stereo partly drawn) | 18 | 14* | 10* | · | 15* | 38* | 12* | 15 | 20* | 15 | 30*
OC(CN1CCN(c2ccccn2)CC1)Cn1c2ccccc2c2ccccc21 (stereo not drawn) | 6 | 5 | 0 | 0.61 | 12* | · | · | · | -4 | -4 | -4
O=C(CSc1nnc(-c2ccccc2O)n1Cc1ccccc1)NNC(=O)c1ccccc1O | 18 | 25* | 14* | 0.6 | 13* | 5 | 5.9* | 5 | 4 | 5 | 8
CC(Nc1c([N+](=O)[O-])c(=O)oc2ccccc12)C(Cl)c1ccccc1 (stereo not drawn) | -6 | -2 | 2 | 0.73 | 3 | · | · | · | · | · | ·
CCn1cc(C(=O)O)c(=O)c2cc(F)c(N3CCN(C(=S)NC(=O)c4ccc(OC)cc4)CC3)cc21 | 81* | 99* | 99* | 0.076* | 101* | 100* | 100* | 102* | 104* | 105* | 105*
CCn1cc(C(=O)O)c(=O)c2cc(F)c(N3CCN(C(=O)Nc4ccccc4)CC3)cc21 | 24 | 101* | 101* | 0.051* | 97* | 103* | 102* | 102* | 100* | 102* | 99*
C[C@H]1c2cccc(O)c2C(O)=C2C(=O)C3(O)C(O)=C(C(N)=O)C(=O)[C@@H](N(C)C)[C@@H]3[C@@H](O)[C@@H]21 (stereo partly drawn) | 152* | 96* | 97* | · | 101* | 101* | 100* | 101* | 103* | 104* | 104*
COc1c(N2C[C@@H]3CCCN[C@@H]3C2)c(F)cc2c(=O)c(C(=O)O)cn(C3CC3)c12 | 106* | 100* | 102* | · | 98* | 102* | 102* | 102* | 103* | 105* | 104*
NC(N)=N/N=C/c1ccc(OCc2ccc(Cl)cc2)cc1 | 3 | 2 | 2 | · | 3 | · | · | · | · | · | ·
CCc1nnc(NS(=O)(=O)c2ccc(N=Cc3c(C)[nH]n(-c4cccc(Cl)c4)c3=O)cc2)s1 | -13 | 24* | 16* | 0.62 | 11* | 9 | 4.8* | 14 | 10 | 7 | 31*
COc1ccc2cc(C(=O)C3CCCN(C(=O)c4snnc4C)C3)ccc2c1 (stereo not drawn) | 3 | -3 | -1 | 0.69 | -1 | · | · | · | · | · | ·
CCC(=O)NC(c1ccc(C)cc1)c1ccc2cccnc2c1O (stereo not drawn) | -3 | 24* | 29* | · | 24* | 22* | 24* | 17 | 15* | 21* | 29*
Oc1ccccc1C(Nc1nccs1)c1ccc2cccnc2c1O (stereo not drawn) | 6 | 13* | 17* | 0.69 | 12* | 9 | 12* | 10 | 8 | 10 | 9
SMILES | Tat transport | AddAB inh | E coli growth-1 | E coli growth-2 | phage Ecoli inh | AddAB conf | RecBCD counter | bact viab count | RecBCD conf | Ecoli viability | AddAB phage OD
O=C(/C=C/c1cccs1)NC(=S)NNC(=O)c1ccccc1O | 0 | 26* | 22* | 0.6 | 21* | 19* | 22* | 20 | 11 | 17 | 23*
O=C(NNC(=O)c1ccccc1O)c1ccc(Cl)c(S(=O)(=O)N2CCc3ccccc32)c1 | -4 | 19* | 14* | 0.67 | 16* | 1 | 8.3* | 0 | 4 | 7 | 9
O=C(NN=C/C(Br)=C\c1ccccc1)c1ccc2nc[nH]c2c1 | · | · | · | 0.65 | · | · | · | · | · | · | ·
COc1ccc(/C=C2\SC(=O)N(CC(=O)NNC(=O)c3ccccc3O)C2=O)cc1OC | -6 | 23* | 18* | · | 16* | 20* | 14* | 16 | 6 | 9 | 16
O=[N+]([O-])c1ccc(/C=N/NS(=O)(=O)c2ccc(Cl)cc2)o1 | 5 | 96* | 22* | · | 8 | 101* | 7.7* | 43* | · | · | ·
CCn1c(CCc2ccccc2)n[nH]c1=S | -2 | 1 | 2 | 0.67 | -3 | · | · | · | · | · | ·
CCn1cc(C(=O)Nc2ncccc2O)c(=O)c2cc(F)c(N3CCN(C(=O)c4ccco4)CC3)cc21 | -5 | 93* | 64* | 0.11* | 15* | 102* | 4.9* | 77* | 3 | 3 | 86*
CCn1cc(C(=O)O)c(=O)c2cc(F)c(N3CCN(C(=S)NC(=O)c4ccccc4C)CC3)cc21 | 59* | 99* | 100* | 0.071* | 97* | 99* | 101* | 100* | 104* | 105* | 104*

Source: PubChem BioAssay (several laboratories)
